# Compound activity: PubChem, National Center for Advancing Translational Sciences (NCATS)
# The list is not random: actives were taken first. Their share in the collection is about 8.7%.
# BAZ2B block: qHTS Assay for Inhibitors of BAZ2B | Bromodomain adjacent to zinc finger domain protein 2B (Homo sapiens), Q9UIF8 | AlphaScreen BAZ2B-H3K14Ac peptide displacement | Potency, µM (doses to about 114 µM), for inactives: top-dose activity change, negative = inhibition, usual class: inhibitors | actives 4.4% (n = 360,000) | AID 504333, 2011; also: % is scaled to controls: 0 for no effect and ±100 for the full control effect; nearly all actives have a fitted effect of over 60% in size
#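 BAZ2B 50 nM plus b-H3(5-23)K14Ac 50 nM, PBS pH 7.4/0.01% Tween-20, 30 min RT; compound added (max 110 uM), 30 min RT; streptavidin donor/Ni-chelate acceptor beads 10 ug/mL final, 20 min dark; AlphaScreen read.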
# G9a inh: qHTS Assay for Inhibitors of Histone Lysine Methyltransferase G9a. G9a H3K9 monomethylation, AlphaScreen, 2 h. AID 504332, 2011. Potency, µM (top dose mostly 102 µM), for the others: at the highest dose activity, negative = inhibition, most hits filed as inhibitors. Histone-lysine N-methyltransferase EHMT2 (Homo sapiens), Q96KQ7. actives 8.8% (n = 350,000); also: % is scaled to controls: 0 for no effect and ±100 for the full control effect; nearly all actives have a fitted effect of over 75% in size
# Target sequence (Q96KQ7 913-1193 limits assumed): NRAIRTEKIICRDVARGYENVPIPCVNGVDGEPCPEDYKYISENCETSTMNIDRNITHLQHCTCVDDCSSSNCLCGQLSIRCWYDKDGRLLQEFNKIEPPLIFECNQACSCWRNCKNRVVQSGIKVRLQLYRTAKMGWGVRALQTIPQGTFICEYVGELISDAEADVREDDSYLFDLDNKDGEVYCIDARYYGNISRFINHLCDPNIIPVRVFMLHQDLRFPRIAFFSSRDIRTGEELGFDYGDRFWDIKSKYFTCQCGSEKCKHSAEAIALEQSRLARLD
#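 Step 1: enzyme (final 20 nM) with compound, 15 min RT. Step 2: substrate peptide 500 nM and SAM 20 uM, 2 h RT. Step 3: anti-H3K9me1 antibody and AlphaScreen beads, 10 min, then plate read.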
# Sfp PPTase inh: qHTS Assay for Inhibitors of Bacillus subtilis Sfp phosphopantetheinyl transferase (PPTase) | 4'-phosphopantetheinyl transferase ffp (Bacillus subtilis), Q9F4F7 | Biochemical Sfp PPTase activity, qHTS | Potency, µM, for inactives: largest response in the series, negative = inhibition, actives largely listed as inhibitors | actives 3.5% (n = 310,000) | AID 1490, 2009;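 also: the enzyme is Sfp with the accession as filed and its product quenches rhodamine fluorescence; 0% = enzyme reaction without inhibitor and -100% = no enzyme wells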
#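 Fluorescence-quenching assay with 15 nM Sfp, 5 uM rhodamine-CoA and 12.5 uM BHQ-2-labelled ybbR peptide in pH 7.6 Hepes/MgCl2 buffer. Enzyme was pre-incubated with compound for 15 min at room temperature. Rate was taken from the 30-min fluorescence change (525/598 nm).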
# 12-LOX inh: Primary qHTS assay for inhibitors of human arachidonate 12S-lipoxygenase (ALOX12): Round 2 | purified 12hLO, xylenol orange hydroperoxide absorbance | Potency, µM (series often up to 108 µM), for the others: at the highest dose activity change, negative = inhibition, actives largely listed as inhibitors | actives 1.1% (n = 580,000); also: % is scaled to controls: 0 for no effect and ±100 for the full control effect
#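 Purified human 12hLO (150 nM final) in 25 mM Hepes, 0.01% Triton X-100, pH 7.0 was preincubated 15 min at room temperature with compound. Then 40 uM arachidonic acid was added, 30 min. Hydroperoxide was read by Fe-XO absorbance ratio 573/405 nm.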
# JMJD2A Tudor: qHTS Assay for Inhibitors of JMJD2A-Tudor Domain | actives 4.4% (n = 390,000) | AID 504339, 2011 | Lysine-specific demethylase 4A (Homo sapiens), O75164 | Potency, µM (series often up to 114 µM), inactives show at the highest dose activity change, negative = inhibition, hits mostly inhibitors | AlphaScreen JMJD2A-Tudor / H3K4me3 peptide binding; also: % is scaled to controls: 0 for no effect and ±100 for the full control effect; nearly all actives have a fitted effect of over 50% in size
# HP1b chromo inh: HTS for Inhibitors of HP1-beta Chromodomain Interactions with Methylated Histone Tails; Chromobox protein homolog 1 (Homo sapiens), P83916; AlphaScreen HP1-beta / biotin-H3K9me3 peptide binding; Potency, µM (highest dose often 114 µM), for inactives: at the highest dose activity change, negative = inhibition, most hits filed as inhibitors; actives 0.56% (n = 390,000); also: nearly all actives have a fitted effect of over 70% in size
# Target sequence (P83916 whole entry, looked up): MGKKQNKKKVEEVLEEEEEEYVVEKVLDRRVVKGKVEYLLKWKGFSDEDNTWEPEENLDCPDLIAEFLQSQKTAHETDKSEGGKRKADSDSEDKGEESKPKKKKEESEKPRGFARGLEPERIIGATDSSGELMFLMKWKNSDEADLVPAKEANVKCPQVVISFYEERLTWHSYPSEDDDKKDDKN
#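 HP1-beta protein (50 nM final) preincubated 30 min at room temperature with biotinylated H3(1-18)K9me3 peptide (50 nM) in PBS pH 7.4, 0.01% Tween-20, then compound added for 30 min. AlphaScreen streptavidin donor/nickel chelate acceptor beads (10 ug/mL final), 30 min dark, luminescence read.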
# * marks the source's active call; other numbers are inactive results; ? = inconclusive; / = no result shown; [ ] = remark or other dose. Calls follow the shape of the dose curve; as a rule, active = well fitted curve in the direction sought with a large enough effect; inconclusive = small, poorly fitted or top-dose-only effect, or another doubt; inactive = no such curve, though single readings can be large; an effect the other way counts as inactive or inconclusive. Potency is read from the fitted curve at half-maximal effect.
SMILES,BAZ2B block,G9a inh,Sfp PPTase inh,12-LOX inh,JMJD2A Tudor,HP1b chromo inh
CCOC(=O)CCc1c(C)c(C#N)c2nc3ccccc3n2c1-n1cnc2ccccc21,6.7%,23.9%,9.6%,0.0%,-15.4%,11.0%
Cc1nc2nc(C(F)(F)F)[nH]n2c(=O)c1Cc1ccc(Br)cc1,/,/,/,-52.1%,/,/
CCOC(=O)c1ccc(Nc2ncccc2[N+](=O)[O-])cc1,7.94µM*,/,-2.8%,1.3%,?,?
COc1ccccc1NC(=O)C(=O)NNS(=O)(=O)c1ccc2ccccc2c1,?,12.9%,6.0%,0.0%,-6.8%,37.3%
Cc1ccc(C(c2nnnn2CC2CCCO2)N2CCN(C(=O)c3ccco3)CC2)cc1 (stereo not drawn),-35.1%,75.7%[59 µM],10.0%,37.0%,-3.8%,40.5%
O=C1c2nc3cc(-c4ccco4)[nH]n3c(=O)c2CN1Cc1ccccc1,?,?,20µM*,22.4µM*,-11.8%,29.2%
COc1cccc(C(=O)N2CCC3(CC2)NC(=O)N(Cc2ccccc2)C3=O)c1OC,/,/,/,-10.2%,/,/
CCc1ccc(NC2=NCC(c3ccccc3)S2)cc1 (stereo not drawn),-5.4%,5.9%,-17.6%,-9.2%,22.4%,114.1%
COCCN1CC(CO)C2(CCN(C(=O)COc3cccc(C)c3)CC2)C1 (stereo not drawn),/,/,/,20.1%,/,/
Cc1ccc(C(=O)Nc2nc(-c3ccccn3)cs2)o1,17.8µM*,?,-7.9%,5.7%,50.1µM*,27.1%
Cc1cnc(C(=O)N2CCC(N3C(=O)C4(CCCCC4)C3c3ccccc3)CC2)cn1 (stereo not drawn),/,/,/,24.6%,/,/
CCOC(=S)SCC(=O)N1CCc2ccccc2C1C1C(=O)CCCC1=O (stereo not drawn),?,?,56.2µM*,-23.6%,-13.0%,5.1%
COC(=O)c1c(NC(NC(=O)C(C)C)C(Cl)(Cl)Cl)sc2c1CCC2 (stereo not drawn),-11.8%,?,50.1µM*,-1.2%,-19.9%,14.3%
CS(=O)(=O)N1CCNC[C@@H]1C(=O)N[C@@H](CC1CCCCC1)C(N)=O,/,/,/,22.6%[176 µM],/,/
C/C(CCN1CCCCc2nc(C)c(C)cc21)=N\OC[C@@H](O)[C@@H]1O[C@@H]2OC(C)(C)O[C@@H]2[C@H]1O,/,/,16.3%,/,/,/
CCCc1nn2c(=O)cc(COc3cccc(NC(=O)c4ccco4)c3)nc2s1,-3.0%,-10.7%,18.5%,-3.5%,-21.6%,30.0%
O=C(CC(=O)NC1CCCCC1)N/N=C/c1ccccc1[N+](=O)[O-],4.0%,44.7µM*,21.8%,-17.8%,2.1%,20.7%
O=C(c1ccc2c(c1)OCO2)N1CCC(N2CCOC2=O)CC1,/,/,/,10.6%[6.33 µM],/,/
CCN(C(=O)CN1C(=O)NC2(CCC(C)CC2)C1=O)c1cccc(C)c1 (stereo not drawn),/,/,/,-4.8%,/,/
CCOC(=O)c1cc2cc(F)ccc2[nH]1,/,/,/,-12.7%,/,/
COc1ccc(C2C(C#N)=C(N)N(c3cccnc3)C3=C2C(=O)CC(C)(C)C3)cc1OC (stereo not drawn),-28.9%,35.5µM*,-6.6%,9.6%,-11.0%,53.5%
COC(=O)CN1C(=S)N(c2ccc(Cl)cc2)C(=O)C1CC(=O)Nc1ccc(Cl)cc1 (stereo not drawn),?,18.8%[59 µM],79.4µM*,35.5µM*,-5.3%,-13.3%
O=C(/C=C/c1ccco1)NCC1COc2ccccc2O1 (stereo not drawn),?,?,?,?,-16.9%,-1.9%
CN(C1CCCCC1)S(=O)(=O)N1CCN(C(=O)Cc2ccc(Cl)cc2Cl)CC1,/,/,/,-2.9%,/,/
